Source: PubChem
A selection: hits, their analogues and other compounds. The true share with any hit is near 3.3%.
SUMO HTRF inh – inhibitors of in vitro SUMOylation cascade, primary screen, biochemical, HTRF, uHTS | HTRF SUMOylation assay, SAE1/SAE2 + UBC9 | inhibition, % at 35 µM | hit rate 0.36% among 290,000 | AID 2006, 2009; in the data active means inhibition above about 50%, passing the limit was not always enough
Target sequence (P63279 whole entry, looked up): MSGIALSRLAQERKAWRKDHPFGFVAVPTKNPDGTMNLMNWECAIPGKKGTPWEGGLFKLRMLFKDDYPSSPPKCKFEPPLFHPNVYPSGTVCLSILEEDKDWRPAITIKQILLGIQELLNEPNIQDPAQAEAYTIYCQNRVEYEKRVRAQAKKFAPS
GRIN3A LBD mod – binders of NR3A ligand-binding domain, primary screen, biophysical, differential scanning fluorimetry, uHTS; Glutamate receptor ionotropic, NMDA 3A (GRIN3A) ligand-binding domain; NR3A LBD differential scanning fluorimetry, Tm shift; 0% = protein alone, 100% = glycine-bound protein; Tm shift relative to glycine control, % at 25 µM; hit rate 2.5% among 340,000; AID 1259313, 2017;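 active means melting temperature shift of at least 10% of the positive control shift, at one fixed dose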
HGIII-sPLA2 inh – human group III sPLA2 inhibitors, primary screen, biochemical, QFRET, BODIPY PC-A2 liposome substrate | Group 3 secretory phospholipase A2 (Homo sapiens), Q9NZ20 | QFRET BODIPY PC-A2 liposome hydrolysis, fluorescence | inhibition, % at 12.2 µM | hit rate 0.56% among 370,000 | AID 743126, 2013;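 active means inhibition above mean plus 3 SD of compounds lying within the high and low control bounds, cut at about 19% in these data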;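 further: 0% = median of test compound wells and 100% = no enzyme DMSO wells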
UBC13 inh – UBC13 polyubiquitin chain formation inhibitors, primary screen, biochemical, TR-FRET, uHTS; hit rate 0.47% among 330,000; inhibition, % at 20 µM; Ubiquitin-conjugating enzyme E2 N (Homo sapiens), P61088; in the data active means inhibition above about 45%, passing the limit was not always enough
Target sequence (P61088 whole entry, looked up): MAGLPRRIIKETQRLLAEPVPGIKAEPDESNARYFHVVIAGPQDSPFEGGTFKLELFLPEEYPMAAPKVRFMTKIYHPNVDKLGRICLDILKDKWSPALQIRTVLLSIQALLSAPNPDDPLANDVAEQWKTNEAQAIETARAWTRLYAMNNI
Active calls of the source: *; ? = inconclusive; / = no result given.

SMILES | SUMO HTRF inh | GRIN3A LBD mod | HGIII-sPLA2 inh | UBC13 inh
CS(=O)(=O)C1=NSC2=NC(=O)/C(=C\c3cccn3-c3ccc(Cl)cc3)C(=N)N21 | 34 | 19* | -29 | /
O=C(COC(=O)CNC(=O)c1ccccc1)Nc1ccc(F)c([N+](=O)[O-])c1 | -2 | 13* | 0 | -10
COC(=O)C1CN(Cc2cn(CCC3OCCO3)nn2)CCS(=O)(=O)N1Cc1ccccc1 (configuration not stated) | / | / | 5 | /
COc1cc(O)c(C(CC(=O)N2CCCC(C)C2)c2ccccc2)c(OC)c1 (configuration not stated) | / | / | -8 | /
CN(C)S(=O)(=O)c1ccc(Cl)c(C(=O)Nc2nc3ccccc3[nH]2)c1 | 18 | -2 | 2 | 6
CCCCN1CN2Cc3ccc(C)cc3C2CS1(=O)=O (configuration not stated) | / | / | 2 | /
O=C(OCc1ccc(Cl)c(Cl)c1)c1cccnc1Cl | -5 | 1 | -6 | 4
CN(Cc1ccc(F)cc1)C(=O)c1ccc(NS(=O)(=O)c2ccccc2)cc1 | / | 13* | -11 | 3
Cn1cc(/C=C2\SC(=S)N(NC(=O)c3ccccc3)C2=O)c2ccccc21 | 2 | -1 | -14 | /
CSc1ccc(NC(=O)Nc2ccccc2C(N)=O)cc1 | 9 | 10* | -1 | 2
COc1ccc(Cl)cc1NC(=O)c1ccco1 | 8 | 0 | -5 | 9
COc1ccccc1-c1sc2ccccc2c1-c1ccc(OCCN2CCCCC2)cc1 | / | 7 | / | /
COc1ccc(C(=O)Nc2ccc(OCC(F)(F)C(F)F)c(C(F)(F)F)c2)cc1OC | -2 | 18* | -4 | 3
O=C(CCN1C(=O)/C(=C/c2ccc(F)cc2)SC1=S)NCCc1ccc(O)cc1 | / | 16* | -37 | -10
CS(=O)(=O)c1nsc2nc(=O)c(/C=C3\C=Nc4ccccc43)c(N)n12 | 22 | 39* | -18 | -15
O=C(COc1ccccc1)Nc1ccc(NC(=O)c2ccco2)cc1 | 2 | 9 | -5 | 5
CC(=O)CC[C@@H]1CC[C@]2(CCCN(C(=O)C3CCCC3)C2)O1 | / | / | 6 | /
C#CCOCCOCCOCCNc1nc(N2CCOCC2)nc(N2CCN(C(=O)[C@H](Cc3cc4ccccc4[nH]3)n3cc([C@@H](N)C(C)CC)nn3)CC2)n1 (some centres not stated) | -12 | 2 | -16 | 26
C/C(=N\OC(=O)c1ccc(F)cc1)c1sc(-c2ccccc2)nc1C | 7 | 11* | -1 | -3
COc1cc(C(=O)Nc2ccc(-c3nnc(-c4ccco4)o3)cc2)cc(OC)c1OC | 11 | 30* | 1 | -5
CC(=O)C1(C(=O)NCc2ccccc2)CC(c2ccccn2)=NO1 (configuration not stated) | / | / | 14 | /
Cc1cccc(C2=NN(c3ccccc3)[C@@H](C(=O)N3CCOC3=O)[C@@H]2C)c1 | / | -2 | 4 | /
COc1ccc(CN2C/C(=C/C3=CCCCC3)N(C(=O)OCc3ccccc3)C2=N)c(OC)c1 | / | / | -1 | /
COc1ccc(Nc2nc(=O)c3cc([N+](=O)[O-])ccc3s2)cc1 | 23 | 13* | 5 | /
CCCN1CNC(=S)N(Cc2ccccc2)C1 | 0 | 0 | 14 | 4
SMILES | SUMO HTRF inh | GRIN3A LBD mod | HGIII-sPLA2 inh | UBC13 inh
Fc1ccc(-c2csc(Nc3ccccn3)n2)c(F)c1 | -21 | 32* | -1 | 7
NC(=O)c1c(N)[nH]c(C(=O)c2ccccc2)c1-c1ccccn1 | / | / | -1 | /
O=C(OCC12CC3CC(CC(C3)C1)C2)c1ccc(NCc2cc(O)ccc2O)cc1 | / | 12* | 29* | /
COc1ccc(/C=N/NC(=O)c2nc(Cl)c(Cl)c(N)c2Cl)cc1COc1ccccc1F | 32 | 1 | -31 | -5
Cc1cccc(N2CCc3c2nc2ccc(Br)cc2c3N)c1 | 17 | 37* | -37 | ?
Cc1cc(C)cc(N(CC(=O)NC2CCC(C)CC2)S(=O)(=O)c2ccc(C)c(C)c2)c1 (configuration not stated) | / | / | 3 | /
COc1ccc2[nH]cc(/C=N/NS(=O)(=O)c3ccc(C)cc3)c2c1 | -8 | 25* | -22 | 0
O=C(Nc1ccc2oc(-c3ccc4ccccc4c3)nc2c1)c1ccc2c(c1)OCCO2 | 55* | 10* | -3 | -3
COC(=O)C[C@@H]1CC[C@@H]2[C@@H](COc3ccc(NC(=O)Nc4ccccc4)cc3C(=O)N2C)O1 | / | / | -5 | /
COc1ccc(CCNC(=O)CSc2nnc(Cn3c(=O)sc4ccccc43)n2C)cc1OC | 9 | 11* | / | 14
